Bioassay records from PubChem BioAssay.
Cl transport mod = modulates chloride dependent transport by human KCC2 | Q9H2X9 | KCC2 cells, thallium flux FluoZin-2 fluorescence | B-score of Tl+ flux slope (higher = more flux/activation; lower = inhibition) at 10 µM | 190,000 tested, 2.2% active;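 active = thallium flux slope and its plate-corrected score both differing from the plate sample mean at a set confidence after two filtering rounds, in either direction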;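 note: slope of fluorescence scaled to starting intensity during 10 to 20 s after thallium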
INS promoter inh = TRM-6 insulin promoter activity inhibition | TRM-6 cells (human fetal islet line), insulin promoter-eGFP reporter, imaging; reporter expression induced with tamoxifen | inhibition, % at 2 µM | 130,000 tested, 0.9% active;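 active = inhibition above the mean plus 3 SD, with well images judged a real hit on visual review, cut at about 60% in these data, passing the limit was not always enough; inconclusive = inhibition over the cutoff but images rejected on review; inactive = inhibition not above the cutoff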
Insulin prom up = MIN6 insulin promoter up-regulation | MIN6 insulin promoter-GFP reporter, high-content imaging; active compounds read high | z-score at 5 µM | 190,000 tested, 0.3% active | AID 1625;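 active = z-score above 3 at 5 µM with at least 500 cells counted in the well; inconclusive = wells under 500 cells, flagged as cytotoxic or low count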
ROMK primary = human ROMK K+ channel modulation, primary screen | P48048 | Tet-inducible ROMK, thallium flux fluorescence; actives lie on both sides | B-score at 10 µM | 130,000 tested, 2% active | AID 1918;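 active = signal ratio slope over the read window, or its plate-corrected B-score, at least 3 SD from the plate mean, either direction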;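 note: B-score of the F/F0 ratio slope over 7 to 12 s after thallium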
Target sequence (P48048 whole entry, looked up): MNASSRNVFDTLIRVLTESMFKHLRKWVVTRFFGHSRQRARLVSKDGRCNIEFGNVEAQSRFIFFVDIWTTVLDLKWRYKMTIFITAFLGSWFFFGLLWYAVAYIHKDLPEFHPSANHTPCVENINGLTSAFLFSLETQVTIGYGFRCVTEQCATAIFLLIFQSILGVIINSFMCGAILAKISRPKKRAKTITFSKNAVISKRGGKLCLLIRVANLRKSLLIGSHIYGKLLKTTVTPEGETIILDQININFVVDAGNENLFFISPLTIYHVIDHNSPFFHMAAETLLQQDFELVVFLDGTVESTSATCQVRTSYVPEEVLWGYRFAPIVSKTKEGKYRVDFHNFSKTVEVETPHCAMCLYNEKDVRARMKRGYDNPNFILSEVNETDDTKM
Lmaj promast = Leishmania major promastigote growth inhibition. Leishmania major promastigotes, resazurin fluorescence viability. inhibition, % at 10 µM. 200,000 tested, 9% active. AID 1063; in the data active = inhibition above about 50%;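 note: promastigotes grown with compound for 44 hours at 28 °C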
WT yeast gro inh = growth inhibition of WT yeast, mitochondrial fusion screen | AID 1362 | mitochondrial fusion phenotypic screen, WT strain | 190,000 tested, 2.1% active | inhibition, % at 10 µM; in the data active = inhibition above about 58%; tested in S. cerevisiae
Large screens that a line does not name were inactive. A selection: hits, their analogues and other compounds. The true share with any hit is near 12%.

O=C(O)c1nc(-c2ccccc2)n(-c2ccc(Cl)cc2)n1	none (no result: Cl transport mod, Insulin prom up, ROMK primary)
COCCOCCn1c(/C=C/c2ccccc2)nc2ccccc21	Lmaj promast 63 (no result: INS promoter inh)
CC(C)CCNc1nnnc2c1sc1nc(N3CCOCC3)c3c(c12)CC(C)(C)SC3	Lmaj promast 57
CCOC(=O)NC(=O)c1cn(Nc2ccccc2C(F)(F)F)c(=O)[nH]c1=O	none (no result: INS promoter inh, Lmaj promast, WT yeast gro inh)
Cc1cc(C)cc(NC(=O)CN(c2ccc(F)cc2)S(C)(=O)=O)c1	none
Cc1ccc(S(=O)(=O)NCCN=C(CN2CCOCC2)NS(=O)(=O)c2ccc(C)cc2)cc1	none (no result: Cl transport mod)
C#CCOCCOCCOCCNc1nc(N2CCOCC2)nc(N2CCN(C(=O)[C@H](Cc3ccc(O)cc3)n3cc([C@@H](N)CC(C)C)nn3)CC2)n1	none (no result: INS promoter inh, ROMK primary)
CCOC(=O)c1ccc(CNCc2ccc(C)cc2)cc1	Lmaj promast 79
COc1cc2cc(CN(CCc3ccccc3C)C(=S)NCCCN(C)C)c(=O)[nH]c2cc1OC	Lmaj promast 78.1
Cc1cccc(NC(=S)NCCSc2ccc(Cl)cc2)c1	WT yeast gro inh 80.6
NC(=S)n1[nH]c(-c2ccc([N+](=O)[O-])cc2)c(N=Nc2cccc([N+](=O)[O-])c2)c1=O	none (no result: INS promoter inh)
CCC(C)NC(=O)/C=C1\Sc2ccccc2NC1=O (stereo not drawn)	none (no result: ROMK primary)
Cc1ccc(NC(=O)CN2C(=O)NC(C)(c3ccc(Cl)cc3)C2=O)cc1S(=O)(=O)N1CCOCC1 (stereo not drawn)	Lmaj promast 56 (no result: ROMK primary)
Cc1ccc(Cn2ncc3c(N4CCN(Cc5ccc(Cl)cc5)CC4)ncnc32)cc1	Lmaj promast 69, WT yeast gro inh 64 (no result: Cl transport mod)
CC(=O)Nc1ccc(NC(=O)Cc2ccc(S(=O)(=O)N3CCCCC3)s2)cc1	INS promoter inh 80.0 (no result: Insulin prom up)
CCCC(=O)n1nc(-c2ccc(Cl)cc2)nc1SC	INS promoter inh 75 (no result: Insulin prom up, ROMK primary)
Cc1ccc2oc(-c3cccc(NC(=S)NC(=O)/C=C/c4ccco4)c3)nc2c1	Lmaj promast 100.3 (no result: INS promoter inh)
Cc1cccc(N2CCN(c3cccc(C)c3)C2c2cccnc2)c1	Lmaj promast 99.2 (no result: INS promoter inh, Insulin prom up, ROMK primary)
CCc1nnc(NC(=O)CSc2nc3cccnc3n2Cc2ccccc2)s1	none (no result: Insulin prom up, ROMK primary)
CN(C)CCCNc1oc(-c2ccc(Cl)cc2)nc1C#N	Lmaj promast 83
O=C(NNc1ccccc1Br)C(=O)n1ccc2ccccc21	Cl transport mod 12
COc1ccc(NC(=O)C(Cc2ccccc2)NC(=O)c2ccco2)cc1OC (stereo not drawn)	none
Cc1cccc(C)c1NC(=S)N(Cc1ccccc1)Cc1cccnc1	Lmaj promast 89
COc1ccc2oc(-c3ccccc3)c(C(=O)N3CCOCC3)c2c1	none (no result: Cl transport mod, INS promoter inh, ROMK primary)
COc1ccc(-c2ncc(CN3CCC(CO)(Cc4cccc(OC)c4)CC3)cn2)cc1	none (no result: INS promoter inh)
COc1ccc(OC)c(S(=O)(=O)N2CCN(c3ccccn3)CC2)c1	INS promoter inh 74 (no result: Cl transport mod, ROMK primary)
COc1cc([N+](=O)[O-])ccc1NC(=O)/C=C\C(=O)O	none (no result: INS promoter inh)
CCCOc1ccc(OCCNC2CCCC2)cc1	Lmaj promast 94 (no result: INS promoter inh)
CCOc1ccc(C2c3cc(OC)c(OC)cc3CC(=O)N2c2ccc(OC)cc2)cc1 (stereo not drawn)	Lmaj promast 80 (no result: Cl transport mod, INS promoter inh)
CCCCCOc1ccc(C2C(C(C)=O)=C(C)Nc3ncnn32)cc1OC (stereo not drawn)	none (no result: INS promoter inh, ROMK primary)
CCOC(=O)c1cnc(-n2nc(C)cc2C)nc1NNc1nc(-c2ccccc2)cc(-c2ccccc2)n1	Lmaj promast 100 (no result: Insulin prom up, ROMK primary)
Nc1sc(-c2ccccc2)cc1-c1n[nH]c(=S)n1C1CCCCC1	none (no result: INS promoter inh, ROMK primary, Lmaj promast, WT yeast gro inh)
CCOc1nc(Nc2ccc([N+](=O)[O-])cc2)nc(NC(C)(C)C)n1	Lmaj promast 74
Cc1cc(C)n(-c2ccc(C(=O)OCC(=O)Nc3cc(Cl)ccc3[N+](=O)[O-])cc2)n1	Lmaj promast 59.0
CC1CC(=O)Nc2ccccc2N1C(=O)CN1CCN(c2ccccc2)CC1 (stereo not drawn)	none (no result: INS promoter inh)
O=C(OCC(=O)N1CCCC1)c1ccc(S(=O)(=O)N2CCOCC2)cc1	none (no result: INS promoter inh)
Cc1ccc(SCc2cc(=O)n3ccsc3n2)c(C)c1	none (no result: INS promoter inh, ROMK primary)
O=C1CC(c2ccsc2)Sc2ccccc2N1 (stereo not drawn)	none (no result: INS promoter inh, ROMK primary, Lmaj promast, WT yeast gro inh)
S=C(NCCCN1CCOCC1)Nc1ccc(Cl)cc1Cl	Lmaj promast 99
COc1ccccc1-c1c(C)nn2c(N3CCCCCC3)cc(C)nc12	Lmaj promast 79, WT yeast gro inh 61 (no result: INS promoter inh, Insulin prom up, ROMK primary)
CC(=O)c1ccccc1NC(=O)Cn1c(=O)cnc2ccccc21	Lmaj promast 58 (no result: ROMK primary)
O=C(N[C@@H](Cc1ccccc1)C(=O)O)c1ccncc1	none (no result: Cl transport mod, INS promoter inh, ROMK primary)
O=C(Cn1cc([N+](=O)[O-])cn1)Nc1ccc(Cn2cc(Br)cn2)cc1	none (no result: INS promoter inh, Insulin prom up, ROMK primary)
O=C(CSc1nnnn1-c1ccccc1)N1N=CCC1c1ccccc1 (stereo not drawn)	none (no result: INS promoter inh, ROMK primary)
O=C(NC1CCCC1)c1ccc2nc[nH]c2c1	none (no result: ROMK primary)
COc1ccc(S(=O)(=O)Nc2ccccc2OC)cc1NC(=O)Cc1cccs1	Lmaj promast 100.3 (no result: INS promoter inh, Insulin prom up)
COc1ccc2nc(NC(=O)C(NS(=O)(=O)c3cccs3)C(C)C)sc2c1 (stereo not drawn)	Lmaj promast 89 (no result: Cl transport mod)
Cc1occc1-c1nnc(-c2cc([N+](=O)[O-])cc([N+](=O)[O-])c2)o1	Lmaj promast 82.1 (no result: INS promoter inh)
O=C(O)c1ccc(Nc2nc3c(s2)CCCC3)cc1	none
O/C(=C\c1nc2ccccc2nc1/C=C(\O)c1ccccc1)c1ccccc1	Lmaj promast 98.1, WT yeast gro inh 73.6 (no result: INS promoter inh)
CCOC(=O)c1cc(-c2ccc(F)cc2)n(CCC(=O)NC2CCN(Cc3ccccc3)CC2)c1C	Lmaj promast 80
CC(NC(=O)C12CC3CC(CC(C3)C1)C2)C(=O)N/N=C/C1=C(N2CCOCC2)C(=C\c2ccccc2)/CC1 (stereo not drawn)	Lmaj promast 100
COc1cccc(C2OC(=O)c3ccccc3N2C(C)=O)c1OC(C)=O (stereo not drawn)	none (no result: Cl transport mod)
CCN(CC)S(=O)(=O)c1ccc(O)c(C(=O)OCC(=O)Nc2cc(C)c(C)cc2[N+](=O)[O-])c1	none (no result: INS promoter inh)
O=C(N/N=C/c1ccc([N+](=O)[O-])o1)C1CC1	Lmaj promast 100
c1ccc(-c2nc(NCC3CCCO3)c3oc4ccccc4c3n2)cc1 (stereo not drawn)	Lmaj promast 55.0 (no result: Cl transport mod)
CC(Nc1ccc(Cl)c(Cl)c1)C(=O)NN (stereo not drawn)	none (no result: INS promoter inh, ROMK primary, Lmaj promast, WT yeast gro inh)
Cn1c(C(=O)NCCN2CCCCCC2)cc2c(=O)n(C)c3ccccc3c21	Lmaj promast 70 (no result: INS promoter inh, ROMK primary)
O=C1c2ccccc2C(=O)N1CC(=O)N1c2ccccc2Sc2ccc(C(F)(F)F)cc21	none (no result: INS promoter inh, ROMK primary)
COc1ccc(OC)c(S(=O)(=O)N(C)CC(=O)Nc2ccccc2OC)c1	none (no result: ROMK primary)
CN(C)CCCN1C(=O)c2cccc3c(Br)ccc(c23)C1=O	Lmaj promast 99.6
NCCCC[C@H]1CNC(=O)C(=O)N1CCC12CC3CC(CC(C3)C1)C2	none (no result: INS promoter inh, ROMK primary, Lmaj promast, WT yeast gro inh)
CCN1CCCC1CNC(=O)C1CCN(C(=O)c2cc3sccc3n2Cc2ccc(F)cc2)CC1 (stereo not drawn)	Lmaj promast 90
O=C(NCc1cccnc1)c1ccc(-c2ccc(Cl)cc2)o1	none (no result: Cl transport mod, INS promoter inh, ROMK primary)
O[C@@H](CNC[C@H](O)c1ccccc1)c1ccccc1	none
c1ccc(-c2ccc(OCCCn3cncn3)cc2)cc1	Lmaj promast 96.2 (no result: Cl transport mod)
O=C(Nc1cc(S(=O)(=O)N2CCCC2)ccc1OCC(F)(F)F)c1ccc(F)cc1	none (no result: ROMK primary)
